Screens deposited in PubChem BioAssay by National Center for Advancing Translational Sciences (NCATS).
IL-1B inflam inh: inflammasome signaling inhibition, IL-1 beta readout; THP-1 LPS/ATP IL-1B secretion, AlphaLISA, 16 h; stronger effect = lower value; activity change, % at 57.5 µM; 4.7% of 360,000 active; AID 743279; in the data active = activity change below about -50%; inconclusive = mostly about -30% to -49%
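Secreted IL-1B measured by AlphaLISA bead assay after 16 h compound exposure of THP-1 cells; compounds (final up to 57.5 uM) added 1 h before LPS (250 ng/mL) and ATP (1.25 mM) stimulation; lower signal means less secretion.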
DT40 TDP1 CPT: growth inhibition of DT40 Tdp1-/-;hTDP1 cells with camptothecin (screen for TDP1 inhibitors) | chicken DT40 Tdp1-/-;hTDP1 cells + 20 nM CPT, ATP luminescence, 48 h | Potency, µM (highest dose often 46.2 µM), inactives show top-dose activity change, negative = growth inhibition, hits mostly inhibitors | 12% of 420,000 active; also: potency is read from the fitted curve at half-maximal effect; nearly all actives have a fitted effect of over 55% in size
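Cell growth measured by CellTiter-Glo luminescence after a minimum 48 h, 37 C compound exposure with 20 nM CPT in Tdp1-knockout DT40 cells stably expressing hTDP1, seeded 400/well; qHTS titration format.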
DT40 TDP1 no CPT: qHTS for Inhibitors of human tyrosyl-DNA phosphodiesterase 1 (TDP1): qHTS in cells in absence of CPT; 15% of 420,000 active; Potency, µM (series often up to 46.2 µM), inactives show at the highest dose activity change, negative = growth inhibition, most hits filed as inhibitors; DT40 Tdp1-/- hTDP1 cells, no CPT, ATP luminescence, 48 h; also: potency is read from the fitted curve at half-maximal effect; nearly all actives have a fitted effect of over 55% in size
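Cells were dispensed at 400 per well, compounds added by pin tool, plates incubated ≥48 hr at 37 °C, then CellTiter-Glo added for 30 min at room temperature before luminescence reading. Line: DT40 Tdp1-/- complemented with hTDP1; camptothecin omitted.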
HT1080NT lethal: kills 2HG-producing HT-1080-NT fibrosarcoma cells; HT-1080-NT fibrosarcoma viability, CellTiter-Glo ATP luminescence, 48 h; Potency, µM (titrated, usually from 46.1 µM), for the others: at the top dose activity, negative = less viability, usual class: cytotoxic; 1.6% of 360,000 active;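 also: NT is the 2HG producing partner of a matched IDH1 knockdown line; potency is read from the fitted curve at half-maximal effect; 0% = DMSO-treated cells and -100% = media-only wells without cells; nearly all actives have a fitted effect of over 55% in size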
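750 cells/well, RPMI + 5% FBS; 2 h settle, compound pin-transfer, 48 h at 37 degrees C. CellTiter-Glo 10 min RT, luminescence. Normalized to DMSO and media-only wells.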
HT1080 IDH1KD tx: kills HT-1080 cells with IDH1 knockdown; 2% of 360,000 active; Potency, µM (highest dose often 46.1 µM), for inactives: at the highest dose activity, negative = toxicity, hits mostly cytotoxic; HT-1080 IDH1 knockdown viability, ATP luminescence, 48 h; AID 686971;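 also: potency is read from the fitted curve at half-maximal effect; 0% = DMSO wells and -100% = cell-free medium wells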
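IDH1KD HT-1080 cells, 750/well, RPMI + 5% FBS; compound pinned after 2 h settling; 48 h, 37 °C; CellTiter-Glo luminescence; % activity normalised to DMSO and no-cell wells; curves fitted, classed by r2 and efficacy.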
* marks the source's active call; other numbers are inactive results; i = inactive; ? = inconclusive; · = not tested or not shown; ! = not confirmed by another sample. Most compounds without a hit are left out; they make up all but 19% or so of the library. Unless noted, calls follow the shape of the dose curve; as a rule, active = well fitted curve in the direction sought with a large enough effect; inconclusive = small, poorly fitted or top-dose-only effect, or another doubt; inactive = no such curve, though single readings can be large; an effect the other way counts as inactive or inconclusive. Unless noted, % is scaled to controls: 0 for no effect and ±100 for the full control effect.

SMILES | IL-1B inflam inh | DT40 TDP1 CPT | DT40 TDP1 no CPT | HT1080NT lethal | HT1080 IDH1KD tx
CCOc1ccc(-c2cncc3nccn23)cc1 | -52.0* | -22.5% | -26.1% | ? | 14.3%
CCc1nn2c(=O)cc(COC(=O)c3cccs3)nc2s1 | · | -15.8% | -1.7% | · | ·
CCN1CCN(c2cc(C)c3cc(NC(=S)NCCCOC)ccc3n2)CC1 | -10.3 | ? | 1.8% | -14.1% | -6.2%
C/C(=N\NC(=O)C(C)Sc1ccccc1)c1ccc([N+](=O)[O-])cc1 (stereo not given) | 40.8 | ? | 4.11µM* | 0.5% | -15.6%
CCN(CC)c1ccc(NC(=O)c2cnc3ccccn3c2=O)c(C)c1 | -15.6 | ? | ? | 9.9% | -13.8%
COc1ccc2nc(N/C(N)=N/C(=S)Nc3c(C)cccc3C)nc(C)c2c1 | -62.7* | 16.4µM* | 20.6µM* | -6.4% | 0.6%
Cc1cc(=O)[nH]c(SCCOc2ccc(OC(C)C)cc2)n1 | 97.3 | -16.9% | ? | -14.7% | -6.6%
COc1cc(NC(=O)COc2cc(C)cc3oc(=O)c(C)c(C)c23)cc(OC)c1OC | 13.1 | -6.9% | 5.6% | 2.0% | -3.5%
[O-][n+]1cccc(CO)c1 | · | 22.2% | 1.3% | · | ·
CCOc1ccccc1NC(=O)COC(=O)C12CC3CC(CC(O)(C3)C1)C2 | 7.1 | -27.8% | -28.7% | 2.6% | 3.0%
Cc1ccc(C(=O)NCC2CCCN2S(=O)(=O)c2cccs2)cc1C (stereo not given) | -7.9 | ? | ? | 1.9% | -1.9%
CCOc1ccc2nc(N/C(N)=N/C(=S)Nc3cccc(C)c3)nc(C)c2c1 | ? | 18.4µM* | 20.6µM* | 15.6% | 4.8%
CCc1ccc(NC(=O)c2ccc3nc(C(C)C)oc3c2)cc1 | · | ? | 18.4µM* | · | ·
CC(C)N(C)CCOC(=O)C1COc2ccccc2O1 (stereo not given) | 19.8 | -0.6% | -9.3% | -2.5% | -2.2%
COc1ccc(-c2nc3ccccc3nc2-c2ccc(OC)c(OC)c2)cc1OC | -13.9 | -3.7% | -2.6% | 6.7% | 5.3%
CCC(C)NC(=O)CCC(=O)Nc1ccc2nc(N3CC(C)CC(C)C3)cc(C)c2c1 (stereo not given) | -58.7* | -16.6% | 16.4µM* | 0.0% | -7.8%
Cc1cccc(-c2cc(=O)c3cc(Br)ccc3o2)c1 | · | 25.6% | -8.3% | · | ·
CC(C)(C)c1ccc(-n2ncc3c2CCCC3NC(=O)CN2CCOC2=O)cc1 (stereo not given) | -27.7 | 18.4µM* | 16.4µM* | -12.6% | -22.8%
CCOC(=O)/C(=N/Nc1ccccc1)Sc1nnc(CCc2ccccc2)n1-c1ccccc1 | -73.3* | -0.7% | 4.4% | 2.6% | -1.3%
CC(C)(O)C#Cc1ccc(N2C(c3ccsc3)=Cc3ccc(F)cc3C2c2c[nH]c3ccccc23)cc1 (stereo not given) | -26.1 | ? | 18.4µM* | 6.1% | 0.0%
CC(C)NC(=O)c1sc(=S)n2c1[nH]c(=O)c1ccc(C(=O)NCCc3ccc(Cl)cc3)cc12 | 9.7 | ? | ? | 8.7% | 2.9%
Cc1ccccc1-n1c(SCC(=O)NCc2cccs2)nc2ccccc2c1=O | -9.8 | ? | ? | 1.2% | -1.7%
Cc1cc(/C=C(\C#N)C(=O)Nc2ccc(Cl)cc2)c(C)n1-c1ccc(N2CCOCC2)c([N+](=O)[O-])c1 | ? | 7.31µM* | 7.31µM* | -21.6% | -4.9%
Cc1nnsc1C(=O)Nc1ccc(S(=O)(=O)N2CCCC(C)C2)cc1 (stereo not given) | ? | ? | ? | -14.1% | -5.8%
O=S(=O)(Nc1ccc(S(=O)(=O)Nc2ncccn2)cc1)c1ccccc1 | 6.3 | 3.4% | -0.7% | 10.1% | 7.3%
SMILES | IL-1B inflam inh | DT40 TDP1 CPT | DT40 TDP1 no CPT | HT1080NT lethal | HT1080 IDH1KD tx
CC1(Cc2cccc(C(F)(F)F)c2)C(=O)Nc2c(Cl)ccc(Cl)c21 (stereo not given) | 54.6 | ? | ? | ? | ?
CCCC(=O)NC(c1ccc(C)cc1)c1ccc2cccnc2c1O (stereo not given) | 183.6 | 2.31µM* | 1.16µM* | ? | ?
C[C@@H]1CN([C@H](C)CO)C(=O)c2cc(NC(=O)Nc3ccc(C(F)(F)F)cc3)ccc2O[C@H]1CN(C)Cc1ccc(Cl)c(Cl)c1 | -79.9* | ? | 20.6µM* | ? | ?
COc1ccccc1-c1cncnc1-n1ccnc1 | · | -5.6% | -27.1% | · | ·
COc1ccc([C@@H]2Sc3ccccc3N(CCN(C)C)C(=O)[C@@H]2OC(C)=O)cc1 | 9.6 | ? | 26.6µM*! | -9.3% | -11.0%
COc1ccc2c(CN3CCN(c4ccc(Cl)c(Cl)c4)CC3)cc(=O)oc2c1 | 31.5 | 20.6µM* | 13µM* | 10.5% | 8.2%
CCOC(=O)c1cc2c(c(-c3ccccc3)n1)[C@H](CCO)N(S(=O)(=O)C(C)(C)C)C2 | -15.2 | -1.3% | -9.6% | 5.6% | 9.5%
CC[C@@H](C)[C@@H](C(=O)N1CCN(C(=O)OC(C)(C)C)CC1)n1cc(CCCCNC(=O)OC(C)(C)C)nn1 | -22.4 | 13µM* | 13µM* | -2.0% | -1.9%
Cc1nn(CC(=O)Nc2ccccc2C(F)(F)F)c(=O)c2cccn12 | -6.4 | 0.7% | -6.6% | 3.7% | 19.7%
CCCCNC(=S)N/N=C/C1=CCC2CC1C2(C)C (stereo not given) | 14.6 | ? | 18.4µM* | -4.3% | -10.4%
CCOc1ccc(CCNC(=O)CCCn2nc(C)c3sc4ccccc4c3c2=O)cc1OCC | · | 23.1µM* | 18.4µM* | · | ·
COc1cccc(OC)c1C(=O)Nc1cccc2c1CCCC2 | ? | -20.4% | 5.0% | -0.1% | 2.8%
Cc1cc(N(C)Cc2ccccc2)nc(-c2ccccc2)n1 | 23.1 | ? | 25.9µM* | -15.4% | ?
CSc1ccc(C2NC(=O)c3ccccc3N2)cc1 (stereo not given) | 34.5 | 10.3µM* | 16.4µM* | 18.4µM* | 9.2µM*
CC(C)c1c(O)ccc2c1CC[C@H]1C(C)(C)CCC[C@]21C | ? | 13µM* | ? | ? | ?
NC(=O)c1ccc2c(=O)n3c(-c4cc(Cl)c(N)c(Cl)c4)csc3nc2c1 | -23.5 | 16.4µM* | 18.4µM* | ? | ?
N#Cc1ccccc1Cn1c(=O)n(C2CCCC2)c(=O)c2ccccc21 | -18.3 | 16.4µM* | 18.4µM* | -2.9% | -9.9%
CC(C)[C@H]1COCCS(=O)(=O)N1Cc1ccccc1-c1ccccc1 | 10.1 | ? | ? | -0.2% | 0.2%
